Several values for one entry are separate records, joined by “and”; a condition that tells them apart may be missing. Identical values can stand only once. Inconclusive results are not listed. A call without a number means that no potency is given here. A number with no mark means an inactive call. Activity calls are given as the source filed them. Calls come from the whole dose curve; as a rule, active = well fitted curve in the direction sought with a large enough effect in the repeat runs; inconclusive = weak or mixed curves; inactive = no such curve, though single readings can be large; an effect the other way counts as inactive or inconclusive.
Test: A CellTox Green Cytotoxicity Assay to monitor cytotoxicity in HepG2 cells - 32 hour (AID 1224883); note: nearly all actives have a fitted effect of over 50% in size; note: potency is the fitted concentration of half-maximal effect
Conditions: CellTox Green fluorescence; series mostly up to 76.8 µM; cytotoxicity increase: at the top concentration
Method in brief: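 First, HepG2 cells (600/well) mixed with reagent were plated; second, after 5 h at 37 C they received compounds via pintool; third, fluorescence was measured at 0 h through 40 h at 8 h intervals.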
For `Cc1cc(CC(=O)O)n(C)c1C(=O)c1ccc(Cl)cc1`, the Potency was “inactive”.
For `Cc1ccccc1C=O`, the Potency was “inactive”.
With `C[n+]1ccn(CCO)c1` the “cytotoxicity increase” value was -0.0611%.
For `CCCN(CCC)C(=O)SCC`, the Potency was “inactive”.
For `C1CCCNCC1`, the Potency was “inactive”.
For `NCCNCCNCCN`, the Potency was “inactive”.
In the case of `COC(=O)/C=C\C(=O)OC`, the “cytotoxicity increase” value is reported as -6.97% [at 35.3 µM].
With `C=CC(=O)NCOCCCC` the Potency was “inactive”.
With `CS(=O)(=O)c1ccc(Cl)cc1` the “cytotoxicity increase” value was 0.852%.
For `OCC(O)CS` (centres undefined), the Potency was “inactive”.
In the case of `NC1CCCCC1N` (centres undefined), the Potency is reported as “inactive”.
For `CC(C)=CCC/C(C)=C/C=O`, the Potency was “inactive”.
In the case of `O=C(NCC1CCCCN1)c1cc(OCC(F)(F)F)ccc1OCC(F)(F)F` (centres undefined), the Potency is reported as “inactive”.
In the case of `CCCCCNCCCCC`, the Potency is reported as “inactive”.
In the case of `Cc1ccc(C)c(S(=O)(=O)O)c1`, the Potency is reported as “inactive”.
In the case of `C=C(CC(=O)O)C(=O)O`, the Potency is reported as “inactive”.
For `CCn1cc(C(=O)O)c(=O)c2cc3c(cc21)OCO3`, the Potency was “inactive”.
For `C=C1C[C@]23C[C@@]1(O)CC[C@H]2[C@@]12C=C[C@H](O)[C@@](C)(C(=O)O1)[C@H]2[C@@H]3C(=O)O`, the Potency was “inactive”.
In the case of `CC(=O)OCc1ccc2c(c1)OCO2`, the Potency is reported as “inactive”.
With `CCCOC(=O)NCCCN(C)C` the Potency was “inactive”.
With `CN1Cc2c(N)cccc2C(c2ccccc2)C1` (centres undefined) the Potency was “inactive”.
In the case of `O=c1n(CCCN2CCN(c3cccc(Cl)c3)CC2)nc2ccccn12`, the Potency is reported as “inactive”.
In the case of `Cc1ccccc1Cl`, the Potency is reported as “inactive”.
With `NC(N)=S` the Potency was “inactive”.
For `CC(C)(CO)CO`, the Potency was “inactive”.
In the case of `COC(=O)OC`, the Potency is reported as “inactive”.
For `CC1(C)C(=O)N(Cl)C(=O)N1Cl`, the Potency was “inactive”.
In the case of `CC(C)(C)NC[C@H](O)COc1nsnc1N1CCOCC1`, the Potency is reported as “inactive”.
For `Cc1cccc(C)c1[N+](=O)[O-]`, the Potency was “inactive”.
In the case of `CC(CN1c2ccccc2Sc2ccccc21)N(C)C` (centres undefined), the Potency is reported as 55.5 µM (active) and 49 µM (active) and 23.9 µM (active).
For `O=C(c1ccccc1)c1ccc(O)c(O)c1O`, the Potency was “inactive”.
For `O=C1OC(=O)c2c(Cl)c(Cl)c(Cl)c(Cl)c21`, the Potency was “inactive”.
With `OCc1ccc(Cl)cc1Cl` the Potency was “inactive”.
With `O=C1O[C@H]([C@H](O)CO)C(O)=C1O` the Potency was “inactive”.
In the case of `OCCOCCOCCOCCOCCO`, the Potency is reported as “inactive”.
With `CCN(CC)CCNC(=O)c1ccc(N)cc1` the Potency was “inactive”.
For `COCN(COC)c1nc(N(COC)COC)nc(N(COC)COC)n1`, the Potency was “inactive”.
With `CC(=O)OCCC(C)C` the Potency was “inactive”.

Test: A CellTox Green Cytotoxicity Assay to monitor cytotoxicity in HEK293 cells - 8 hour (AID 1224884); note: nearly all actives have a fitted effect of over 35% in size
Conditions: CellTox Green fluorescence; series mostly up to 76.8 µM; cytotoxicity increase: at the top concentration
Method in brief: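 Dead-cell fluorescence measured kinetically: asymmetric cyanine dye, HEK293, 600 cells/well, 5 h settle, 23 nL cpd/DMSO, 37 C, reads 0–40 h every 8 h.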
With `Cc1cc(CC(=O)O)n(C)c1C(=O)c1ccc(Cl)cc1` the Potency was “inactive”.
With `Cc1ccccc1C=O` the Potency was “inactive”.
With `C[n+]1ccn(CCO)c1` the Potency was “inactive”.
With `CCCN(CCC)C(=O)SCC` the Potency was “inactive”.
In the case of `C1CCCNCC1`, the Potency is reported as “inactive”.
In the case of `NCCNCCNCCN`, the Potency is reported as “inactive”.
In the case of `COC(=O)/C=C\C(=O)OC`, the Potency is reported as “inactive”.
In the case of `C=CC(=O)NCOCCCC`, the Potency is reported as “inactive”.
For `CS(=O)(=O)c1ccc(Cl)cc1`, the Potency was “inactive”.
With `OCC(O)CS` (centres undefined) the Potency was “inactive”.
With `NC1CCCCC1N` (centres undefined) the Potency was “inactive”.
For `CC(C)=CCC/C(C)=C/C=O`, the Potency was “inactive”.
In the case of `O=C(NCC1CCCCN1)c1cc(OCC(F)(F)F)ccc1OCC(F)(F)F` (centres undefined), the Potency is reported as “inactive”.
For `CCCCCNCCCCC`, the Potency was “inactive”.
With `Cc1ccc(C)c(S(=O)(=O)O)c1` the Potency was “inactive”.
With `C=C(CC(=O)O)C(=O)O` the Potency was “inactive”.
For `CCn1cc(C(=O)O)c(=O)c2cc3c(cc21)OCO3`, the Potency was “inactive”.
In the case of `C=C1C[C@]23C[C@@]1(O)CC[C@H]2[C@@]12C=C[C@H](O)[C@@](C)(C(=O)O1)[C@H]2[C@@H]3C(=O)O`, the Potency is reported as “inactive”.
With `CC(=O)OCc1ccc2c(c1)OCO2` the Potency was “inactive”.
In the case of `CCCOC(=O)NCCCN(C)C`, the Potency is reported as “inactive”.
With `CN1Cc2c(N)cccc2C(c2ccccc2)C1` (centres undefined) the Potency was “inactive”.
For `O=c1n(CCCN2CCN(c3cccc(Cl)c3)CC2)nc2ccccn12`, the Potency was “inactive”.
For `Cc1ccccc1Cl`, the Potency was “inactive”.
With `NC(N)=S` the Potency was “inactive”.
In the case of `CC(C)(CO)CO`, the Potency is reported as “inactive”.
In the case of `COC(=O)OC`, the Potency is reported as “inactive”.
With `CC1(C)C(=O)N(Cl)C(=O)N1Cl` the Potency was “inactive”.
With `CC(C)(C)NC[C@H](O)COc1nsnc1N1CCOCC1` the Potency was “inactive”.
With `Cc1cccc(C)c1[N+](=O)[O-]` the Potency was “inactive”.
With `CC(CN1c2ccccc2Sc2ccccc21)N(C)C` (centres undefined) the Potency was “inactive”.
For `O=C(c1ccccc1)c1ccc(O)c(O)c1O`, the Potency was “inactive”.
With `O=C1OC(=O)c2c(Cl)c(Cl)c(Cl)c(Cl)c21` the Potency was “inactive”.
For `OCc1ccc(Cl)cc1Cl`, the Potency was “inactive”.
For `O=C1O[C@H]([C@H](O)CO)C(O)=C1O`, the Potency was “inactive”.
With `OCCOCCOCCOCCOCCO` the Potency was “inactive”.
In the case of `CCN(CC)CCNC(=O)c1ccc(N)cc1`, the Potency is reported as “inactive”.
With `COCN(COC)c1nc(N(COC)COC)nc(N(COC)COC)n1` the Potency was “inactive”.
With `CC(=O)OCCC(C)C` the Potency was “inactive”.

Test: qHTS RealTime-Glo MT Cell Viability Assay in HepG2 cells - 16 hour (AID 1224885); note: nearly all actives have a fitted effect of over 50% in size
Conditions: RealTime-Glo luminescence; series mostly up to 76.8 µM; activity change, negative = cytotoxic: at the top concentration
Method in brief: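 qHTS, HepG2, 600 cells/well, RealTime-Glo (NanoLuc + prosubstrate) added with cells; 5 h preincubation; DMSO compound addition; 37 C; luminescence at 0/8/16/24/32/40 h.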
For `Cc1cc(CC(=O)O)n(C)c1C(=O)c1ccc(Cl)cc1`, the Potency was “inactive”.
In the case of `Cc1ccccc1C=O`, the Potency is reported as “inactive”.
For `C[n+]1ccn(CCO)c1`, the Potency was “inactive”.
With `CCCN(CCC)C(=O)SCC` the Potency was “inactive”.
In the case of `C1CCCNCC1`, the Potency is reported as “inactive”.
For `NCCNCCNCCN`, the Potency was “inactive”.
For `COC(=O)/C=C\C(=O)OC`, the Potency was “inactive”.
In the case of `C=CC(=O)NCOCCCC`, the Potency is reported as “inactive”.
For `CS(=O)(=O)c1ccc(Cl)cc1`, the Potency was “inactive”.
With `OCC(O)CS` (centres undefined) the Potency was “inactive”.
For `NC1CCCCC1N` (centres undefined), the Potency was “inactive”.
In the case of `CC(C)=CCC/C(C)=C/C=O`, the Potency is reported as “inactive”.
For `O=C(NCC1CCCCN1)c1cc(OCC(F)(F)F)ccc1OCC(F)(F)F` (centres undefined), the Potency was “inactive”.
For `CCCCCNCCCCC`, the Potency was “inactive”.
With `Cc1ccc(C)c(S(=O)(=O)O)c1` the Potency was “inactive”.
For `C=C(CC(=O)O)C(=O)O`, the Potency was “inactive”.
With `CCn1cc(C(=O)O)c(=O)c2cc3c(cc21)OCO3` the Potency was “inactive”.
In the case of `C=C1C[C@]23C[C@@]1(O)CC[C@H]2[C@@]12C=C[C@H](O)[C@@](C)(C(=O)O1)[C@H]2[C@@H]3C(=O)O`, the Potency is reported as “inactive”.
For `CC(=O)OCc1ccc2c(c1)OCO2`, the Potency was “inactive”.
With `CCCOC(=O)NCCCN(C)C` the Potency was “inactive”.
In the case of `CN1Cc2c(N)cccc2C(c2ccccc2)C1` (centres undefined), the Potency is reported as “inactive”.
For `O=c1n(CCCN2CCN(c3cccc(Cl)c3)CC2)nc2ccccn12`, the Potency was “inactive”.
In the case of `Cc1ccccc1Cl`, the Potency is reported as “inactive”.
For `NC(N)=S`, the Potency was “inactive”.
For `CC(C)(CO)CO`, the Potency was “inactive”.
For `COC(=O)OC`, the Potency was “inactive”.
In the case of `CC1(C)C(=O)N(Cl)C(=O)N1Cl`, the Potency is reported as “inactive”.
With `CC(C)(C)NC[C@H](O)COc1nsnc1N1CCOCC1` the Potency was “inactive”.
With `Cc1cccc(C)c1[N+](=O)[O-]` the Potency was “inactive”.
With `CC(CN1c2ccccc2Sc2ccccc21)N(C)C` (centres undefined) the Potency was “inactive”.
In the case of `O=C(c1ccccc1)c1ccc(O)c(O)c1O`, the Potency is reported as “inactive”.
In the case of `O=C1OC(=O)c2c(Cl)c(Cl)c(Cl)c(Cl)c21`, the Potency is reported as “inactive”.
With `OCc1ccc(Cl)cc1Cl` the Potency was “inactive”.
With `O=C1O[C@H]([C@H](O)CO)C(O)=C1O` the Potency was “inactive”.
With `OCCOCCOCCOCCOCCO` the Potency was “inactive”.
With `CCN(CC)CCNC(=O)c1ccc(N)cc1` the Potency was “inactive”.
For `COCN(COC)c1nc(N(COC)COC)nc(N(COC)COC)n1`, the Potency was “inactive”.
With `CC(=O)OCCC(C)C` the Potency was “inactive”.
